The source of these data is PubChem BioAssay (Tox21).

A short description of test [1]: qHTS assay to identify small molecule antagonists of the thyroid receptor (TR) signaling pathway - cell viability counter screen (AID 743064). Note: nearly all actives have a fitted effect of over 50% in size. Note: potency is the fitted concentration of half-maximal effect. In a few lines:
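Plate GH3.TRE-Luc cells; incubate 4 h at 37 °C; add compound, then T3 to 1 nM final; incubate 23.5 h; add CellTiter-Fluor; incubate 30 min at 37 °C, 5% CO2; read fluorescence.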
On the technique in general: In qHTS, concentration-response curves come from the screen itself.

Test [2] is described as follows: qHTS assay to identify small molecule antagonists of the thyroid receptor (TR) signaling pathway (AID 743065). Note: nearly all actives have a fitted effect of over 55% in size. Note: potency is the fitted concentration of half-maximal effect. In a few lines: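 Antagonism measured as loss of luciferase signal in GH3 cells stably carrying a TRE-luciferase reporter, co-treated with compound and T3 (1 nM final) for 23.5 h at 37 C. Viability was read in the same well by CellTiter-Fluor.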
Test [3] concerns the target Estrogen receptor (Homo sapiens) (UniProt P03372). As to the kind of experiment: qHTS assay to identify small molecule antagonists of the estrogen receptor alpha (ER-alpha) signaling pathway (AID 743069; active = well fitted curve in the direction sought with a large enough effect in the signal ratio in the repeat runs, not every such curve was filed as active; inconclusive = weak or mixed curves, or effect the other way; inactive = no such curve, though single readings can be large or run the other way; the % refers to the signal ratio; note: potency is the fitted concentration of half-maximal effect). The procedure, abridged:
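Antagonist mode: compounds in DMSO were co-added with 17beta-estradiol to ER-alpha-bla HEK293 cells (2% charcoal-stripped serum) and left 18 h at 37C. Reporter inhibition was measured as FRET fluorescence after 2 h LiveBLAzer substrate at room temperature.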

For test [4] the target is unchanged. Description: qHTS assay to identify small molecule agonists of the estrogen receptor alpha (ER-alpha) signaling pathway (AID 743075; calls by dose curve;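 note: HEK293 GripTite cells with ER-alpha and UAS-driven beta-lactamase reporter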; note: potency is the fitted concentration of half-maximal effect).
The nature of test [5]: qHTS assay to identify small molecule antagonists of the estrogen receptor alpha (ER-alpha) signaling pathway using the BG1 cell line (AID 743080; calls by dose curve;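 note: BG1 cells stimulated with 17beta-estradiol alongside compound; nearly all actives have a fitted effect of over 25% in size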; note: potency is the fitted concentration of half-maximal effect). The procedure, abridged: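 After 5 days in phenol-red-free 10% charcoal-stripped FBS medium, BG1-Luc-4E2 cells were seeded, left 24 h at 37 C, co-treated with compounds and 17beta-estradiol for 21.5 h, then assayed for viability and luciferase.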

Test [6] can be described thus: qHTS assay to identify small molecule antagonists of the estrogen receptor alpha (ER-alpha) signaling pathway using the BG1 cell line - cell viability counter screen (AID 743081).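 Note: compound given together with 17beta-estradiol as the ER stimulus; nearly all actives have a fitted effect of over 45% in size.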 Note: potency is the fitted concentration of half-maximal effect.
The target of another test is Aromatase (Homo sapiens) (UniProt P11511). Description: qHTS assay to identify aromatase inhibitors (AID 743083). Note: nearly all actives have a fitted effect of over 55% in size. Note: potency is the fitted concentration of half-maximal effect.
Test [7] is described as follows: qHTS assay to identify aromatase inhibitors - cell viability counter screen (AID 743084).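 Note: cells stimulated with testosterone during compound exposure; nearly all actives have a fitted effect of over 55% in size.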 Note: potency is the fitted concentration of half-maximal effect.
The nature of test [8]: qHTS assay to identify small molecule that activate the aryl hydrocarbon receptor (AhR) signaling pathway - cell viability counter screen (AID 743086). Note: nearly all actives have a fitted effect of over 45% in size. Note: potency is the fitted concentration of half-maximal effect. In a few lines:
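Cytotoxicity counter screen: CellTiter-Fluor signal (30 min, 37 C) in 4000 HepG2 cells/well carrying the DRE-luciferase reporter, following 24 h compound exposure at 37 C.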

Test [9] deals with thyroid hormone receptor (rat, GH3 cells). As to the kind of experiment: qHTS assay to identify small molecule agonists of the thyroid receptor (TR) signaling pathway (AID 743066; calls by dose curve).
The nature of test [10]: qHTS assay to identify small molecule antagonists of the estrogen receptor alpha (ER-alpha) signaling pathway - cell viability counter screen (AID 743074; calls by dose curve;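 note: HEK293 cells carrying ER-alpha-UAS-bla reporter stimulated with 17beta-estradiol; nearly all actives have a fitted effect of over 45% in size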).
Test [11] concerns the target Aryl hydrocarbon receptor (Homo sapiens) (UniProt P35869). Description: qHTS assay to identify small molecule that activate the aryl hydrocarbon receptor (AhR) signaling pathway (AID 743085).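 For activation: HG2L7.5c1 human HepG2 liver cells with stably integrated DRE-driven firefly reporter; series mostly up to about 70 µM.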 Note: nearly all actives have a fitted effect of over 15% in size. Note: potency is the fitted concentration of half-maximal effect. The procedure, abridged:
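Steps: seed HepG2-AhR-luc cells; allow 5 h at 37C; pin-transfer test compound or vehicle; incubate 24 h at 37C; add viability dye (30 min, 37C) and read fluorescence; add luciferase substrate (30 min, RT) and read luminescence.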

Test [12] addresses Peroxisome proliferator-activated receptor gamma (Homo sapiens) (UniProt P37231). As to the kind of experiment: qHTS assay to identify small molecule agonists of the peroxisome proliferator-activated receptor gamma (PPARg) signaling pathway (AID 743094; active = well fitted activation curve with a large enough effect in the signal ratio in the repeat runs, not every such curve was filed as active; inconclusive = weak or mixed curves, or effect the other way; inactive = no such curve, though single readings can be large or run the other way; the % refers to the signal ratio; note: potency is the fitted concentration of half-maximal effect). The procedure, abridged:
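Agonism was assessed in a beta-lactamase reporter system, HEK293H cells with a stably integrated UAS-bla construct under PPARg control; the 17 h treatment at 37C preceded a 1 h room-temperature FRET substrate read.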

Test [13] concerns the target Estrogen receptor (Homo sapiens) (UniProt P03372). Description: qHTS assay to identify small molecule agonists of the estrogen receptor alpha (ER-alpha) signaling pathway using the BG1 cell line (AID 743079). Note: nearly all actives have a fitted effect of over 20% in size. Note: potency is the fitted concentration of half-maximal effect.

“And” between values parts separate entries of the source, which are not always exact repeats. Equal values may be shown once. The source made the active and inactive calls. Unless noted, calls come from the whole dose curve; as a rule, active = well fitted curve in the direction sought with a large enough effect in the repeat runs; inconclusive = weak or mixed curves; inactive = no such curve, though single readings can be large; an effect the other way counts as inactive or inconclusive.

Sequence of Estrogen receptor (Homo sapiens) (P03372 whole entry, looked up): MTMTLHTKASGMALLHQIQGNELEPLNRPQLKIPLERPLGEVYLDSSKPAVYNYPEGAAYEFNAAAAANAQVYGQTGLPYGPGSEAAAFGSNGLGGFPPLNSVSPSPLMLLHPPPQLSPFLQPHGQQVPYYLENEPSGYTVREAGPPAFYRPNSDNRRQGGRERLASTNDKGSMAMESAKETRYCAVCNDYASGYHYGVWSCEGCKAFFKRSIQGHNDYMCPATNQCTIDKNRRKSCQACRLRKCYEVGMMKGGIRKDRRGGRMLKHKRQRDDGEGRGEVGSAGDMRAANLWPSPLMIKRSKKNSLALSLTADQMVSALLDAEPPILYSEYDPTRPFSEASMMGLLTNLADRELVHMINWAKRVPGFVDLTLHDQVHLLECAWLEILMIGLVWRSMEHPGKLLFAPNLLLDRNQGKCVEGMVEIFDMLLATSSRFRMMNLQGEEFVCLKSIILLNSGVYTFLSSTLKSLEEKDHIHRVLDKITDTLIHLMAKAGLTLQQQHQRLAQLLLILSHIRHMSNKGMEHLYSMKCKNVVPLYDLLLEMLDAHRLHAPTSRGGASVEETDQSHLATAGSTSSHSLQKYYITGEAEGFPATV
Sequence of Peroxisome proliferator-activated receptor gamma (Homo sapiens) (P37231 whole entry, looked up): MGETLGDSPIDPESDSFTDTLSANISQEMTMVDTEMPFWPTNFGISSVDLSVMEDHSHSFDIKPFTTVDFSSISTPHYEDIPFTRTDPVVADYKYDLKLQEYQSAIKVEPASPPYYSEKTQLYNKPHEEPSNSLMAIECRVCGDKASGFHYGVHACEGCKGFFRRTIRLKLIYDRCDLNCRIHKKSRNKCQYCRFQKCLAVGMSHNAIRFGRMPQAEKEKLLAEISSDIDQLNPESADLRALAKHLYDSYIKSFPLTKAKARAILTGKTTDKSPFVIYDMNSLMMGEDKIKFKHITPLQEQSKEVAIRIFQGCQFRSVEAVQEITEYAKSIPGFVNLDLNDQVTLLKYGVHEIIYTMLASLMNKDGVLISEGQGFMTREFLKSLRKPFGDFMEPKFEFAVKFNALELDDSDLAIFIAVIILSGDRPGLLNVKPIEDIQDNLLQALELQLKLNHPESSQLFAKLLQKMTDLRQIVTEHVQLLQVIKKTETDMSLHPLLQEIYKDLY
Sequence of Aryl hydrocarbon receptor (Homo sapiens) (P35869 whole entry, looked up): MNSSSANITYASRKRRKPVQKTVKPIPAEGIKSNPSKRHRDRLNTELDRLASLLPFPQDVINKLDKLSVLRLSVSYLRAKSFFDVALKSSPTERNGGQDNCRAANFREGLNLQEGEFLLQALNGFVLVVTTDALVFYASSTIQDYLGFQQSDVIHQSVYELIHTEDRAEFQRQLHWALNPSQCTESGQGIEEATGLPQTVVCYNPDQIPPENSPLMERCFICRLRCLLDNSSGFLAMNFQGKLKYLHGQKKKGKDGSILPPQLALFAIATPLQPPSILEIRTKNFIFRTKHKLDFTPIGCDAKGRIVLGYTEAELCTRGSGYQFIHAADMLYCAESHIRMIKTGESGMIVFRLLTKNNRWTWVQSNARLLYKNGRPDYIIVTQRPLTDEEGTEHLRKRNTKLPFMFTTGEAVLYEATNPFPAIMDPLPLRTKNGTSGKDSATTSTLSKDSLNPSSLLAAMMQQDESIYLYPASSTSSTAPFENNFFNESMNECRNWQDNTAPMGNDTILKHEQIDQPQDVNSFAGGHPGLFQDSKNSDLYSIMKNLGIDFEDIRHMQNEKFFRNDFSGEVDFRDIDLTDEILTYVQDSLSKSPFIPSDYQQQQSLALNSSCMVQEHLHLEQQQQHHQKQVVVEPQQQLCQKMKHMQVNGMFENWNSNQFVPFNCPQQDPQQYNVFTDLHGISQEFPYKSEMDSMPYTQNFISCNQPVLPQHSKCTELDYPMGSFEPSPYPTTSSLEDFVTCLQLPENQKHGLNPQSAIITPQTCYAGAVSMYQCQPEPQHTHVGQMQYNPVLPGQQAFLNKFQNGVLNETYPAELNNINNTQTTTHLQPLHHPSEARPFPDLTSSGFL
Sequence of Aromatase (Homo sapiens) (P11511 whole entry, looked up): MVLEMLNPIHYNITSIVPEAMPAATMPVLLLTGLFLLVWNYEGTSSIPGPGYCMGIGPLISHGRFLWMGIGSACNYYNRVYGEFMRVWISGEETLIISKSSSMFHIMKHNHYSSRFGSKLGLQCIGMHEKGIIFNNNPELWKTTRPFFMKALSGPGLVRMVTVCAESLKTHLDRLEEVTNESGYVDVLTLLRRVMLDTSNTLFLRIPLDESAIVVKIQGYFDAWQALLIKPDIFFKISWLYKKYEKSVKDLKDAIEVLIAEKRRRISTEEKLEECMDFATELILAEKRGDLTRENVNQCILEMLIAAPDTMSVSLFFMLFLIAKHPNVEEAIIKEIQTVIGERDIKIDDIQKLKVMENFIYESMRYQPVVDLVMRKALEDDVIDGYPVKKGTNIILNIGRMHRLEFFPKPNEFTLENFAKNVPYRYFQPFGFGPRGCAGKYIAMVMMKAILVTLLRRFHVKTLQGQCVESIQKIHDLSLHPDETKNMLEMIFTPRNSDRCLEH

On to `COc1cc2c(cc1O)CCN[C@]21CS[C@@H]2c3c(OC(C)=O)c(C)c4c(c3[C@H](COC1=O)N1[C@@H]2[C@H]2c3c(cc(C)c(OC)c3O)C[C@@H]([C@@H]1O)N2C)OCO4`, for which the Potency in test [1] was 2.4 nM (active) and 4.3 nM (active); in [2] it was 1.9 nM (active) and 2.7 nM (active); in test [3], 33.8 nM [inconclusive] (active) and 49 nM [inconclusive] (active); in test [5], 26.6 nM (active) and 43.3 nM (active); in [6] it was 26.6 µM (active) and 13.7 µM (active); with Aromatase (Homo sapiens), 29.8 nM (active) and 48.6 nM (active). Also, the Potency in test [7] is 24.3 µM (active); in [8], 0.0168 µM (active). Also, the Potency entry in [4] was “inactive”.
For `N#Cc1c(N(CC(=O)O)CC(=O)O)sc(C(=O)O)c1CC(=O)O`, the Potency result in [1], in test [9], in test [3], in [10], in test [4] and in test [5] was “inactive” in each case. In addition, the Potency result (in test [6]; in the test with Aromatase (Homo sapiens); in test [7]; in test [11]; in test [8]; in test [12]) was “inactive” each time.
`CCCC(=O)c1cc(O)c(O)cc1O`: the Potency in test [2] and in test [6] was 61.1 µM (active) throughout. In addition, the Potency entry in test [9], in [3], in test [4], in test [13] and in test [5] was “inactive” throughout.
As for `COc1ccc(/C=N/NC(=O)c2ccncc2)c(C(=O)O)c1OC`, the Potency result in [2], in [9], in test [3], in test [10], in test [4] and in test [13] was “inactive” each time. The Potency entry (in [5]; in [6]; with Aromatase (Homo sapiens); in [7]; in [8]; in test [12]) was “inactive” throughout. Also, the Potency in [11] was 11.9 µM (active).
Regarding `CCOc1ccc(S(=O)(=O)O)c2cccnc12`, the Potency entry in [2], in test [9], in test [3], in [10], in test [5] and in test [6] was “inactive” in each case. The Potency entry (with Aromatase (Homo sapiens); in test [7]; in [11]; in test [8]) was “inactive” in each case. Besides, the Potency in test [4] is 23.9 µM [inconclusive] (active); in test [13], 6.68 µM (active).
Regarding `CC(C)CCC[C@@H](C)[C@H]1CC[C@H]2[C@@H]3CC[C@@H]4C[C@H](O)CC[C@]4(C)[C@H]3CC[C@]12C`, the Potency entry in [2], in test [9], in test [3], in test [10], in test [4] and in test [13] was “inactive” in each case. Moreover, the Potency entry (in test [5]; in [6]; with Aromatase (Homo sapiens); in test [7]; in [8]; in test [12]) was “inactive” each time.
Turning to `O=C1[O][Bi][O]c2ccccc21`, the Potency entry in [1], in test [9], in test [3], in [10], in [4] and in test [13] was “inactive” throughout. For the same compound, the Potency entry (in test [5]; in test [6]; in the test with Aromatase (Homo sapiens); in test [7]; in test [8]) was “inactive” each time.
`CC(C)(Oc1ccc(C2CCCc3ccccc32)cc1)C(=O)O` (stereo unspecified): the Potency result in test [2], in test [9], in test [3], in test [10], in [4] and in [5] was “inactive” in each case. Also, the Potency result (in test [6]; in the test with Aromatase (Homo sapiens); in test [7]; in test [11]; in test [8]) was “inactive” throughout. Moreover, the Potency in test [13] is 18.8 µM (active); in test [12], 2.39 µM (active).
Consider `CC(C)(COP(=O)(O)OP(=O)(O)OC[C@H]1O[C@@H](n2cnc3c(N)ncnc32)[C@H](O)[C@@H]1OP(=O)(O)O)C(O)C(=O)NCCC(=O)NCCS` (stereo partly specified), for which the Potency result in test [1], in [9], in test [3], in [10], in [4] and in test [5] was “inactive” each time. Moreover, the Potency result (in [6]; with Aromatase (Homo sapiens); in [7]; in [8]; in [12]) was “inactive” in each case. Moreover, the Potency in test [13] was 26.6 µM (active).
As for `CCC(O)c1ccccc1` (stereo unspecified), the Potency result in test [1], in test [3], in test [4], in test [13], in test [5] and in test [6] was “inactive” in each case. Besides, the Potency entry (in the test with Aromatase (Homo sapiens); in test [7]; in test [8]; in [12]) was “inactive” throughout.
For the compound `N=C(N)c1ccc(/C=C/c2ccc(C(=N)N)cc2O)cc1`, the Potency entry in test [2], in [9], in [3], in [10], in test [4] and in test [13] was “inactive” each time. Moreover, the Potency result (in [5]; in test [6]; with Aromatase (Homo sapiens); in test [7]; in [8]; in test [12]) was “inactive” each time.
Regarding `O=C1CCC(c2ccccc2)(C2CCN(Cc3ccccc3)CC2)C(=O)N1` (stereo unspecified), the Potency entry in [2], in test [9], in [3], in [10], in [4] and in test [13] was “inactive” throughout. Besides, the Potency result (in test [5]; in [6]; with Aromatase (Homo sapiens); in [7]; in test [11]; in [8]) was “inactive” in each case. Besides, the Potency result in test [12] was “inactive”.
